HEK293 viab: counter-screen for SNCA expression inhibitors: cell viability | HEK-293-SNCA-luc viability, GF-AFC fluorescence, 24 h | Potency, µM (series often up to 57.1 µM), without a hit: at the top dose activity change, negative = cytotoxicity, most hits filed as cytotoxic | hit rate 0.12% among 150,000 | AID 1671193;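 note: 0% = DMSO-treated cells and -100% = medium-only wells without cells; nearly all actives have a fitted effect of over 30% in size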
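HEK-293-SNCA-luc cells (1500/well) plated 24 h, then exposed 24 h to a dilution series; GF-AFC added 30 min at 37C, fluorescence 405/540 nm; normalised to medium-only and DMSO wells, Hill fit.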
3T3 cytotox: kills NIH 3T3 cells. hit rate 4.3% among 94,000. NIH 3T3 viability, CellTiter-Glo ATP luminescence, 48-72 h. Potency, µM (highest dose often 96.7 µM), for inactives: top-dose activity change, negative = cytotoxicity, usual class: inhibitors; note: nearly all actives have a fitted effect of over 55% in size
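Mouse fibroblast NIH 3T3 cells, 400 per well, received compound via pintool and were incubated for 48 or 72 hr prior to CellTiter-Glo ATP luminescence measurement.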
NPR1 antag: antagonists of human natriuretic peptide receptor Npr1. P16066. HEK293 hNpr1 GloSensor cGMP, ANP-stimulated luminescence. Potency, µM (top dose mostly 46.3 µM), for the others: top-dose activity change, negative = inhibition, most hits filed as inhibitors. hit rate 1.6% among 76,000; calls by dose curve; note: nearly all actives have a fitted effect of over 60% in size
Target sequence (P16066 whole entry, looked up): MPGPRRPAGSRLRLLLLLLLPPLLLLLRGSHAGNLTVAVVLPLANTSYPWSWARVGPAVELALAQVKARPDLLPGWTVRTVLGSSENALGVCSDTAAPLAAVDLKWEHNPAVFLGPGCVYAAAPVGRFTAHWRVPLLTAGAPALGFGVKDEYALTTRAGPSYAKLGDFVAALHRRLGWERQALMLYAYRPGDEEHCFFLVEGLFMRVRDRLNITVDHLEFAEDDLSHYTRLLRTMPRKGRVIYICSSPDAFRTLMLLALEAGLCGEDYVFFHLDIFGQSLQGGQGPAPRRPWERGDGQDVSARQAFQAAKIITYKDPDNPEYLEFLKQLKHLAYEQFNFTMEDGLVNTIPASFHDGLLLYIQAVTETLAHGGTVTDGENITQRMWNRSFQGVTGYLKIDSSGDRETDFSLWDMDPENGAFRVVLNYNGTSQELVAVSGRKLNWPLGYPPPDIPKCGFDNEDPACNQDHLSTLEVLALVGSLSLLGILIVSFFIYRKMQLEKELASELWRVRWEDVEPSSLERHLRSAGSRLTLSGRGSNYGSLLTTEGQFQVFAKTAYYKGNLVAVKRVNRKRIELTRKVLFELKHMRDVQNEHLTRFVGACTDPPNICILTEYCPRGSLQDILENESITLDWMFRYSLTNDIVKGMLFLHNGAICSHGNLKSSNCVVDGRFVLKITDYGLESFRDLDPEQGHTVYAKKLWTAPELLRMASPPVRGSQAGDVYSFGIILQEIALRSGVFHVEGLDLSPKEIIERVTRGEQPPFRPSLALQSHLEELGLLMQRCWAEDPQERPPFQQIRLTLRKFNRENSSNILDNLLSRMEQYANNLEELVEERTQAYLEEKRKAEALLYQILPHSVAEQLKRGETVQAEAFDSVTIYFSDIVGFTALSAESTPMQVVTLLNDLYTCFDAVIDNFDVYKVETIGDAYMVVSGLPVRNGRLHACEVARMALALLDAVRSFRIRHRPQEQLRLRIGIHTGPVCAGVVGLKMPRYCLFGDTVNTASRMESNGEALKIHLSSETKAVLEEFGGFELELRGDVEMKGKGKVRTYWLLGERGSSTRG
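HEK293 cells stably expressing human Npr1 and cGMP GloSensor pGS-40F, loaded 2 h with 2% GloSensor reagent, given compound 30 min at room temperature. Luminescence read before and 20 min after 0.1 nM hNppA.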
HEK cytotox: cytotoxic compounds in HEK 293 cells | HEK 293 viability, ATP luminescence (CellTiter-Glo), 48-72 h | Potency, µM (doses to about 115 µM), inactives show at the top dose activity change, negative = cytotoxicity, most hits filed as inhibitors | hit rate 6.6% among 94,000 | AID 1345083; note: nearly all actives have a fitted effect of over 60% in size
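250 HEK 293 cells/well; compound by pintool; incubated 48 or 72 hr at 37 degree Celsius; CellTiter-Glo added, 10 min RT, luminescence imaged.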
SNCA expr inhib: SNCA gene expression inhibition; Potency, µM (series often up to 57.2 µM), for the others: at the highest dose activity change, negative = inhibition, hits mostly inhibitors; HEK-293 SNCA-luciferase knock-in, luminescence, 24 h; AID 1671194; hit rate 0.17% among 140,000;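 note: plate controls were DMSO cells for no effect and cell-free wells for full effect; nearly all actives have a fitted effect of over 45% in size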
FLuc inh: inhibitors of firefly (Photinus pyralis) luciferase; purified P. pyralis luciferase, luminescence, biochemical; Potency, µM (highest dose often 115 µM), hits mostly inhibitors; hit rate 2.5% among 76,000; P08659; note: nearly all actives have a fitted effect of over 65% in size
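Luminescence read by CCD imager after adding enzyme (10nM final) to wells holding compound, titrated in qHTS. Substrates 10uM each D-luciferin and ATP; buffer 50mM Tris acetate pH 7.5, 10mM Mg acetate, Tween-20, BSA.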
Starred values were filed as active, the others as inactive; i = inactive; ? = inconclusive; · = not tested or not shown; ! = a repeat was not active; [ ] = another dose, or the depositor's remark. Most compounds without a hit are left out; they make up all but 7.4% or so of the library. Unless noted, calls come from the whole dose curve; as a rule, active = well fitted curve in the direction sought with a large enough effect; inconclusive = small, poorly fitted or top-dose-only effect, or another doubt; inactive = no such curve, though single readings can be large; an effect the other way counts as inactive or inconclusive. Unless noted, % is set by controls: 0 for no effect and ±100 for the full control effect; potency is the fitted concentration of half-maximal effect.

SMILES | HEK293 viab | 3T3 cytotox | NPR1 antag | HEK cytotox | SNCA expr inhib | FLuc inh
C#CCNC(=O)c1nc2cccnc2n(C2CC2)c1=O | 6.7%[87.6 µM] | -24.9%[138 µM] | · | -10.0%[172 µM] | -0.9%[87.6 µM] | ·
COc1ccc(C(=O)Nc2ccc(-c3noc([C@@H]4CCCN4Cc4cnc5ccccc5c4)n3)cn2)cc1 | ? | 28.2µM* | 12.6µM* | 22.4µM* | ? | ?
O=C(C1CCCC1)N1CCc2nc(-c3ccc(Cl)cc3)nc(-c3ccccc3)c2C1 | 17.9% | ? | -12.6% | 17.8µM* | 119.8% | ?
CC(C)(C)C(=O)N1CCC2(C1)C(=O)N(CCc1ccccc1)c1ccccc12 (stereo not given) | -8.0% | ? | 0.0% | ? | 23.4% | i
CC1=C[C@@H](CNC(=O)Cn2cnnn2)[C@H](C(C)C)C[C@H]1Cc1nc2ccc(C)cc2[nH]1 | ? | ? | -23.2%[70.6 µM] | 89.1µM* | -18.5%[87.6 µM] | i
CC(C)(CN1CCOCC1)NC(=O)c1csc2nc(-c3ccc(F)cc3)cn12 | -19.9% | -27.4% | 0.0% | ? | 19.4% | i
COc1ccccc1-c1cccc(C(=O)N2CCN(C(=O)NC3CCCC3)CC2)c1 | -4.3%[12.5 µM] | ? | · | ? | -0.1% | ·
O=C(Nc1ccccc1Cl)c1nc2cccnc2n(Cc2ccccc2)c1=O | 0.4% | -7.9% | · | i | 35.6% | ·
CCOc1ccc(-c2cc3c(=O)n(CCNC(=O)c4ccc(OC)cc4)ccn3n2)cc1 | -2.9% | -8.0% | -19.9% | -0.6% | 55.1% | i
N#CC1CCN(C(=O)CNC(=O)c2ccc(-c3cnc4ccccc4c3)cc2)CC1 | -18.4% | ? | · | ? | -17.4% | ·
O=C(Cc1cccs1)NC1CCCc2c1[nH]c1c(Cl)cccc21 (stereo not given) | -3.2% | 31.6µM* | -8.3% | ? | ? | i
O=C(NCc1ccccc1)c1cc(-c2ccc(Cl)cc2Cl)c2nncn2n1 | -13.9%[12.5 µM] | ? | · | ? | 12.1% | ·
Cn1nccc1CN1CCC2(C1)C(=O)N(CCc1ccccc1)c1ccccc12 (stereo not given) | 6.0% | ? | -0.5% | 35.5µM*! | ? | i
COc1ccc(-n2nc(C3CCN(Cc4ccc(F)cc4)CC3)[nH]c2=O)cc1 | -14.2% | ? | -22.1% | 17.8µM*! | ? | i
O=C(NC1CCCCC1)N1CCC(OCc2noc(C3CCCO3)n2)CC1 (stereo not given) | -11.4% | -20.9% | · | -15.4% | -15.5% | ·
CN(C)C(=O)N1CCN(Cc2ccccc2-c2ccccc2F)CC1 | -0.6%[12.5 µM] | ? | · | ? | 1.8% | ·
COC(=O)CC(NC(=O)N1CCc2nc(-c3ccccc3)[nH]c2C1)c1ccccc1 (stereo not given) | -3.5% | -21.5% | · | i | -12.8% | ·
O=C(NCC(F)(F)F)c1ccc2nnc(-c3cc(F)ccc3F)n2c1 | -5.0% | -9.7% | · | i | 21.8% | ·
CCN(CC)C(=O)CCC1CCN(c2cc(NC3CC3)ncn2)CC1 | -4.1% | -23.0% | ? | -12.0% | ? | i
Cc1cc(=O)n(CC(=O)Nc2cccc(Cl)c2)c(N(C)Cc2ccccc2)n1 | -4.9% | ? | ? | ? | -16.5% | i
COc1ccc(CCNC(=O)c2ccc3nc(-c4ccccn4)oc3c2)cc1 | 0.1% | -15.8% | · | ? | 15.2% | ·
CCN(CC)CCNC(=O)c1ccc2nc(-c3ccccc3)c(-c3ccc(CN4CCC(n5c(=O)[nH]c6ccccc65)CC4)cc3)nc2c1 | 15µM*! | · | · | · | ? | ·
O=c1n(-c2ccc(F)cc2F)nc2n1CCN(Cc1ccc(C(F)(F)F)cc1)C2 | 6.7% | -21.6% | ? | 79.4µM* | -8.5% | i
Cc1ccccc1C1(O)CCN(C(=O)c2ccc(C#CC(C)(C)O)o2)C1 (stereo not given) | -6.9% | 35.5µM* | -11.1% | ? | 18.5% | i
COc1cccc(C(=O)N2CCc3nc(-c4ccccc4)nc(-c4ccc(Cl)cc4)c3C2)c1 | 1.5% | ? | 5.1% | 39.8µM* | 0.1% | i
SMILES | HEK293 viab | 3T3 cytotox | NPR1 antag | HEK cytotox | SNCA expr inhib | FLuc inh
CN(C)C(=O)N1CCC(c2nc(CCOc3ccc(F)cc3)no2)C1 (stereo not given) | 7.6% | ? | · | ? | 39.3% | ·
Nc1cccc(-c2ccc(N3CCOCC3)nn2)c1 | 5.9% | ? | ? | ? | ? | 3.16µM*
O=C(c1ccc(C(F)(F)F)cc1)N1CCCC(c2nn(-c3ccccn3)c(=O)[nH]2)C1 (stereo not given) | 1.2% | -15.5% | · | -0.2% | ? | ·
CCOc1ccc(CN2CCN(C/C=C/c3ccccc3OC)CC2CCO)cc1 (stereo not given) | -1.9% | ? | -13.6% | 20µM* | ? | i
COc1cccc(CN2CCCCCCNC(=O)CC2c2ccccc2)c1OC (stereo not given) | -24.7% | 39.8µM* | 1.4% | 44.7µM* | ? | i
COc1cccc(NC(=O)C2(C)CCc3cnc(N4CCOCC4)nc32)c1 (stereo not given) | -9.7%[87.6 µM] | ? | 1.6%[70.6 µM] | ? | -10.7%[87.6 µM] | i
OC1CN(Cc2ccccc2)CCN(Cc2cn[nH]c2-c2ccc(Cl)cc2)C1 (stereo not given) | -10.5% | ? | -7.0% | ? | 0.3% | i
CCNC(=O)N1CCC(Oc2ccccc2-c2nc(-c3cnccn3)no2)C1 (stereo not given) | -6.2% | -5.8% | -0.3% | -2.8% | 12.4% | i
O=C([C@H]1C[C@H](Oc2ccccc2)CN1C(=O)CC1CCCC1)N1CCOCC1 | -1.3% | -25.5% | -0.5% | -23.3% | 14.7% | i
COc1ccccc1-c1cc(C(=O)N(C)C)nn2cnnc12 | -7.9%[87.6 µM] | i | · | i | -14.7%[87.6 µM] | ·
CCCc1nnc(C[C@@H]2C[C@@H](C(C)C)[C@H](CO)C=C2C)o1 | -15.3%[87.6 µM] | ? | -0.1%[70.6 µM] | ? | 4.2%[87.6 µM] | i
COc1ccc(-c2cc(N3CCCN(C(=O)Cc4cccc(F)c4)CC3)n[nH]2)cc1 | -27.5% | ? | 0.0% | 39.8µM* | 0.0% | i
Cc1ccc(C)c(NC(=O)Cn2c(N3CCC(C)CC3)nc(C)cc2=O)c1 | -13.0% | ? | -16.9% | 28.2µM* | -15.8% | i
CCOCCNC(=O)C1CCCN(Cc2cccc(-c3ccccc3OC)c2)C1 (stereo not given) | -7.8% | ? | · | 39.8µM* | -1.9% | ·
CC(C)CNC(=O)C1CCN(Cc2ccccc2-c2cccnc2)CC1 | 9.9%[87.6 µM] | -36.4%[138 µM] | · | ? | -6.3%[87.6 µM] | ·
COc1ccccc1-c1cccc(CN)c1 | 4.1%[87.6 µM] | 126µM* | · | 100µM* | -6.2%[87.6 µM] | ·
Cn1nccc1CN1CCCC2(COc3ccccc3C(=O)N2)C1 (stereo not given) | ? | 8.91µM* | ? | 28.2µM* | ? | i
O=C(NCc1ccccc1Cl)c1ccc2nnc(CC3CC3)n2c1 | 5.2% | ? | · | ? | 4.6% | ·

From PubChem BioAssay
